# System: Plasmodium falciparum
# Assay: GSK_TCMDC: Inhibition of Plasmodium falciparum 3D7 in whole red blood cells, using parasite LDH activity as an index of growth. Test compounds present at 2uM
# Format: functional
row,Structure (SMILES),Inhibition [%]
1,O=C(Nc1ccc(-c2ccccc2)c(OCCN2CCNCC2)c1)c1ccc(-c2ccc(Cl)cc2)cc1,96
2,CN1CCN(c2ccc(Nc3c(C(N)=O)cnc4cc(-c5ccoc5)ccc34)cc2C(F)(F)F)CC1.Cl,100
3,Cc1cc(=NN=Cc2ccccc2)c2cc(C(F)(F)F)ccc2[nH]1,100
4,COc1cc(Cc2cnc(N)nc2N)ccc1OCc1ccc(-c2ccccc2C#N)cc1,93
5,CC1CC(C)CN(CC(O)CNC(=O)Nc2ccc(Br)cc2)C1.O=C(O)C(F)(F)F (stereo not given),94
6,CC(=O)Nc1ccc(CN2CCN(C(c3ccc(F)cc3)c3ccc(F)cc3)CC2)cc1,93
7,CCCCNc1c(C(=O)OCC)c(C)nc2c1[nH]c1ccccc12,100
8,CC[C@@H]([C@@H](CC(C)C)C(=O)N[C@@H](CCCCNC(=O)OCc1ccccc1)C(=O)Nc1ccccn1)N(O)C=O,98
9,FC(F)(F)c1cccc(CNCCCCCNCc2ccc(Cl)cc2)c1,91
10,COc1ccc(CN(C)CCCc2ccc(NC(=O)c3cccc4c(=O)c5cccc(F)c5[nH]c34)cc2)cc1OC,100
11,CC(C)C(=O)NC(c1ccc(Cl)cc1)c1ccc2cccnc2c1O (stereo not given),91
12,CC(=O)c1c(Nc2c(C)cc(C)cc2C)oc(C)cc1=O,95
13,COc1ccccc1CNC(=O)c1ccc(N2CCN(c3ccncc3)CC2)cn1.O=C(O)C(F)(F)F,96
14,Nc1c(Cl)cc(C(O)CNCCCCCOCCc2ccc3occc3c2)cc1Cl (stereo not given),99
15,COc1ccc(Cn2c(N3CCN(S(=O)(=O)c4ccc(OC)cc4)CC3)nc3c2c(=O)n(CC2CC2)c(=O)n3CC2CC2)cc1,92

# From ChEMBL document CHEMBL1157539, “Thousands of chemical starting points for antimalarial lead identification” (Nature, 2010)
